From PubChem BioAssay AID1508600 (Functional Genomics Laboratory (NCATS/FGL), 2020) come the findings set out here.

Screen size: about 53,000 sequences; about 3,700 (7%) were called active.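 Rule for the calls: active = gene knockdowns whose robust z-score for IL-1 alpha signal is at least 2 or at most -2, so actives lie on both sides; inactive = the rest.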 The full list was thinned out, with actives kept by preference.

This assay is described as follows: Components of the Cytosolic LPS Sensing Pathway: Gene Identification via Genome-wide siRNA Screen. As to conditions: RAW264.7 macrophages, IL-1a HTRF, actives lie on both sides, screened at 100 nM (by protocol), cells primed 5 h with Pam3CSK4 first. The source says: Non-canonical inflammasome activation by cytosolic LPS is a critical component of the host response to Gram-negative bacterial infection, however we lack a comprehensive understanding of the cellular processes that control this pathway. Here we describe a genome-wide siRNA screen to identify genes regulating the mouse macrophage IL-1 alpha response to cytosolic LPS.
RAW264.7 cells were maintained in complete DMEM media, comprising DMEM with 4.5 g/L glucose, 10% FBS (Gemini Bio-Products, West Sacramento, CA), 2 mM Glutamine (Lonza) and 20 mM HEPES (Lonza), hereafter complete DMEM.
The RNAi screen was conducted in 384-well format using the Ambion Silencer Mouse Genome siRNA Library (#4391425), which consists of three unique, nonoverlapping, nonpooled siRNAs for each of 17,000 gene targets. siRNA reagents ([…]) were stamped into 384-well white flat-bottom microplates (Corning, 3570) using a Velocity11 VPrep liquid handling system (Agilent) integrated into a BioCel robotic platform (Agilent) in columns 1-22, leaving columns 23-24 empty for negative (Ambion, Negative control #1) and positive (mouse Casp4) controls, respectively. The median value of each plate's negative control column was used to normalize sample wells, and the positive control was used to assess transfection efficiency and assay performance.
Lipofectamine RNAiMAX Transfection Reagent ([…]; Invitrogen) was added in […] serum-free, antibiotic-free media to plate wells using a Thermo Scientific Matrix WellMate and Microplate Stacker. Plates were incubated for 45 min at room temperature to allow for the sufficient formation of siRNA-lipid complexes. Cells were seeded at a density of 1x10^4 cells per well in 20 microL media containing 20% (vol/vol) FBS without antibiotics. The final concentration of siRNA in each well was 100 nM. Cells were cultured for 48h at 37 degrees C in 5% CO2 before addition of […] of TLR ligand Pam3CSK4 for 5 hours. The medium was then removed, replaced with […] growth media and cell were transfected with […] of LipidA and TransIT-TKO (Mirus) for 24 hour. At the end of the LipidA treatment, […] of supernatant was transferred to a 384 Greiner Bio-one non-binding low volume plate and […] of IL-1a HTRF reagent (Cisbio, 62MIL1APEH) was added and incubated at room temperature overnight. The plates were read on an EnVision plate reader (PerkinElmer). Cell viability was measured by adding 20ul Cell Titer Glo to the original plate and running a luminescence read on the EnVision. The quantified IL-1a signal for each siRNA gene-targeted well was divided by the median of the negative control wells and multiplied by 100 to achieve a negative control normalized value for each well/siRNA. This normalized value was then used to generate a robust z-score by first taking the log of each value and then by subtracting the median and dividing by the […].
Background: Time-resolved FRET reads energy transfer from a long-lived donor to a nearby acceptor.
On to GGCAAAACAUGCUUGGACCTT against Zfp687, for which the z-score was 2.31 (active).
For GGGCAGGAACAAAAGAAGCTT against Dsc1, the z-score was 0.165 (inactive).
Turning to GGCGUGCGAUAACACGCAATT against Med18, the z-score is 1.05 (inactive).
Consider CCACAAUCAUUAACAAGCUTT against Arl6, for which the z-score was 0.389 (inactive).
As for GGACUAUGCAGUUUUAUUGTT against Chrac1, the z-score is -0.201 (inactive).
To GGACGAAAAGAAGUGUUUCTT against Lamb2 belongs -0.103 (inactive); to CCAAUCACCAGAGACUAACTT against Slain1, 2.81 (active); to GGGUCAAUCAUGAAUGUUUTT against Pak4, -1.02 (inactive).
With GGGCUCCAAUUUGCUACCATT against Grp, the z-score is 0.342 (inactive).
To CAAAGCCACCUCGCCCUAUTT against Nkx2-6 belongs -0.0586 (inactive).
As for GGAUAACAGCAAGCUGGCGTT against Taldo1, the z-score was -0.585 (inactive).
With GCUCAUUCUUACCAAUCUCTT against Vsig2, the z-score was -2.25 (active).
For the sequence GGAUGUUGGCAGCCGAACATT against St3gal2, the z-score was -0.684 (inactive).
To GGUCAUCCGAUGCUUUGUATT against 4930515G01Rik belongs -0.513 (inactive).
On to GUCAGAACAAAACCAAAUGTT against E330013P04Rik, for which the z-score was -0.152 (inactive).
For CGAUUCCUUUGUAACGAAATT against Aldh5a1 the value was 1.04 (inactive); for CGACCUAUUAGAGAGCAACTT against Zfp248, 2.58 (active); for GGAGGUUAAGAUUCCAGAGTT against Prune1, 1.52 (inactive).
For GGCAUACCGAAAGUUAGCCTT against Dnaja2 the value was -0.724 (inactive).
On to GGGCAUUCAGCAGUUACAGTT against Lrriq4, for which the z-score was 0.521 (inactive).
For GGAUCAACCACAUCAGCUCTT against Hrh2 the value was -0.838 (inactive).
To GGUGGAGAUCCGAAAGCAUTT against Ltk belongs 0.597 (inactive); to GCAAUUCAGCUUAUAAGCATT against Mterf2, -2.79 (active).
To CCUGGUACAAUCAAACUGCTT against Rnf222 belongs 0.516 (inactive); to GGUGGAAUAACAGAUAAAATT against Cutc, 0.255 (inactive).
GGACCAGGGCAAAAUAUGATT against Pate6: the z-score was 0.727 (inactive).
To GGCUGAUUAGAAUACCUCCTT against Adra2b belongs 0.352 (inactive).
For GGAGCACUUUAAGUUAUACTT against Rnf225 the value was 1.73 (inactive); for GCCAGACUGGAGGUAAAAUTT against Serpinb10, -2.24 (active); for GGAGGUCAUCAACGUGCUATT against Nucb1, -0.339 (inactive).
For GGCAAAUGGAAACAGCCAUTT against Serpina1d the value was -1.56 (inactive).
Take GGGAAAGACUGGAAAUCUUTT against Tmod3: the z-score was 0.515 (inactive).
To GGCUUAUACGCUCCAUAUUTT against Gykl1 belongs -0.214 (inactive); to CGCACAAAGGAUUUUUGUATT against Epha7, -0.064 (inactive).
For GGUUAUACGCUUAGAUUUATT against Irx5 the value was 1.77 (inactive); for GGACAUCGGCUACAACACCTT against Fzd10, -2.08 (active).
With GCAUAUGGAUAAGAUUGUUTT against Efr3a, the z-score is -0.363 (inactive).
To GGGCAUUUUAACCAAAUGATT against Marchf11 belongs 0.544 (inactive); to GGAAGACACACAGUACAUGTT against Rfx2, 2.92 (active).
Take GGUCUACCAUUUCACCUUGTT against Cops4: the z-score was 1.19 (inactive).
As to GGAAGAUGGGCAAGAUGAUTT against Sash3, the z-score was -0.183 (inactive).
For the sequence GGUGCUGAUUACAGUAGAATT against Pcdhga10, the z-score was 2.01 (active).
For GGCCAAAAGGUUGAGCAGUTT against Nsun2 the value was 0.311 (inactive); for GCUUCACCUGACAAUGACUTT against Tsc22d3, 1.2 (inactive).
For CCUAAAGAAGGUCUAUGCCTT against Tmbim6 the value was -0.0538 (inactive); for GGCCUUUUUUCUAUAUCUATT against Galnt3, -0.637 (inactive); for CCAUUGUUUGACUCAAAACTT against Gjc3, 0.62 (inactive).
With GCAUGUUACUAGGAUAACUTT against Mup20, the z-score is 2.27 (active).
For CCUAAGGUCAAGAUAUAGCTT against Cep55 the value was 0.121 (inactive).
Turning to GCGGAAGUCGACCUUUGAUTT against Cd164, the z-score was -0.238 (inactive).
For GCGGAUUAACCUCUGUGGCTT against Igfl3 the value was 0.244 (inactive); for GGUAAUAAGUCCCAUUUUCTT against Prpmp5, 0.817 (inactive).
On to GGUUCACAGAAAUGGAUGATT against Zfp507, for which the z-score was -2.91 (active).
For GGAUAGAAAACAGUAUCUGTT against Fggy the value was 1.07 (inactive); for GGUCUUCGACACCAUUAACTT against Wipi2, 0.947 (inactive).
As to GGAGAAGUACAACGCAGCGTT against Wnt7b, the z-score was -0.273 (inactive).
To GCACGACACUCUGUGCAUCTT against Kyat3 belongs 0.6 (inactive).
In the case of GGCAUCUUCAUCAAGGAUUTT against Sf3a1, the z-score is -1.1 (inactive).
For the sequence GGGCUACUAUUCAUUGAUCTT against 4930550L24Rik, the z-score was 1.94 (inactive).
In the case of CGCAAACAAACCUUAACAGTT against Maneal, the z-score was 2.21 (active).
As for GCCAACUCGAACAUUUUGATT against Zfp280b, the z-score is 0.567 (inactive).
To CCAAAGAGCGCAUGGCUCATT against Epn2 belongs -0.782 (inactive); to CCUGAAAACCAUGCAAUACTT against Tas2r125, -2.37 (active).
To CCAGUCAUCAUGCUACACGTT against Slc19a3 belongs 0.473 (inactive).
For GGAAGUAAAGCUCUACAAGTT against Vps28 the value was 0.236 (inactive); for CCAUUAUCCUGGUGUGUAUTT against Olfr1362, -0.0735 (inactive).
On to GGAUCAAGUGGCUGAUUUGTT against Ube2t, for which the z-score is -0.457 (inactive).
CCAGCACGCUGAAGUCUGATT against Adam19: the z-score was 1.21 (inactive).
For GGACAUCAUCCAGGAAAACTT against Bcar3, the z-score was -0.347 (inactive).
To GGCAGAGAUUGAGAGCAAGTT against Palm belongs 2.28 (active); to CGUGAUUGAAUCUCAGGAGTT against Spata24, -2.14 (active); to GCAGGUCUAAUAAUGGUCATT against Syt12, -0.536 (inactive).
Take GGGAGAGACAGAAAGCUUUTT against Olfr213: the z-score is 1.61 (inactive).
To CCAGUGGUAUGAGGUUGAATT against Cpne3 belongs 0.238 (inactive); to GGUUCAGUUUGGAAAUGAATT against Rbm26, 0.809 (inactive).
In the case of GGUCAAUGGAGUAGAUUUATT against Pard3, the z-score is 2.24 (active).
As to CCCUGAUGACAGAAGAAUCTT against Tyms, the z-score was -0.802 (inactive).
To GGCUCUGGUCCAAGAAAUGTT against C4b belongs -0.176 (inactive); to “GUGACCUCAUCCAGAAAAUTT against Vmn1r190-ps”, -0.613 (inactive).
With GCAACAAUGAGAGACCACATT against Htr5a, the z-score was 3.27 (active).
For GAGCUCCUCUGCUUUCUCUTT against Ms4a6d the value was -2.74 (active); for GGGACUUGGAUCGAAUGGATT against Apeh, 0.326 (inactive).
GGUGAAUGUGUGGAUUAUCTT against Itih2: the z-score is -0.684 (inactive).
GGUCUCAGUUGGAAUUAUUTT against Pds5a: the z-score is -0.806 (inactive).
To GGCAGAAAAGAUGGAAAAUTT against Evi5l belongs -2.1 (active).
To GGACUCUUUUCUACGUGGATT against Klhl1 belongs 2.54 (active); to GGAGAAUGACUACUAUACUTT against Stt3a, -0.127 (inactive); to CCAUGUGUCAAACUACCGGTT against Rbmx2, 7.02 (active).
With CGGUGCUUGCUUCUAUGUGTT against Olfr642, the z-score was 0.201 (inactive).
For GGGACAGAUACAGUUCAUGTT against Zan the value was -0.114 (inactive).
To GCUGGUUACUCCCAAGACGTT against Dlgap2 belongs 2.18 (active); to GGUAAGAGGAUCCAAGGUGTT against Fam131a, 0.0909 (inactive); to GCCGGCAGUAAAGAUUCAUTT against Cog2, 0.938 (inactive).
On to GAUCUAUCACCGGUACUGCTT against Gys1, for which the z-score is 0.154 (inactive).
In the case of GGACCUCACAGAUUAUGGGTT against Ebi3, the z-score was 0.693 (inactive).
To GGAAAUCGAGCAAAAGACATT against Cep104 belongs 1.5 (inactive); to GGGUAACAGAUGAAGGGUCTT against Synpo2l, 2.48 (active); to GGAUCAGUAGCAUUAACAATT against Tcf7l2, 0.414 (inactive).
Consider GGAAGAACUCAAGAGGGAATT against Plpp2, for which the z-score was -0.775 (inactive).
In the case of GGUGCAUUUAUGUAUUUCCTT against Olfr916, the z-score is -1.76 (inactive).
To GGUUUGUUUGUUUUUUGGUTT against Ajuba belongs 2.96 (active); to GGGUUUCUUCGUGUCUAUUTT against Pth2r, 1.56 (inactive); to GCCUUUUGUACUAAGGUCCTT against Zfp715, 1.65 (inactive).
On to GGAAAAGCAUUUUCAACGUTT against Lhfpl2, for which the z-score is -1.41 (inactive).
To GGAGCAGACGAUAUGCAGATT against Copb2 belongs 0.559 (inactive); to GGAUCCUCGGACUAAAAGUTT against Pnma1, -0.228 (inactive).
To GGGAAAUGGUGAAUCACAGTT against Dpp8 belongs 2.25 (active); to GGUGGUUCACAAAUACUGUTT against Agtpbp1, 0.264 (inactive).
